Measurements from paper PMC7862700, “An all-to-all approach to the identification of sequence-specific readers for epigenetic DNA modifications on cytosine”.

Legend:
Assay in all cases: DAPPL (digital affinity profiling via proximity ligation, sequencing); 10 mM Tris-HCl pH 7.5, 50 mM NaCl, 1 mM DTT, 4% glycerol, room temperature, 30 min; GST-TFs on glutathione beads, 16-mer random dsDNA library, 0.1% formaldehyde crosslink after washing; high values mean tight binding
[1] = biological target: T1, FEV (Homo sapiens, UniProt Q99581 1-238); conditions: protein: recombinant; tags: N-terminal GST; dsDNA, one strand shown
T1 sequence: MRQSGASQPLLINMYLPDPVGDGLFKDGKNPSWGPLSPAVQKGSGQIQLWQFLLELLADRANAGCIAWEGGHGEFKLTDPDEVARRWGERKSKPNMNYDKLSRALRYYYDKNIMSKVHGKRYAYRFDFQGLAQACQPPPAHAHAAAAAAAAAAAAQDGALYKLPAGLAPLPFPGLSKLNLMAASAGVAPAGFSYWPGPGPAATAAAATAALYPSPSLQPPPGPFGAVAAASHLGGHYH
In short: (§1)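 Human transcription factors were made in yeast as GST fusions, captured on glutathione beads and barcoded with DNA. With a tag-only sample included, the pool was incubated with 200 nmole of a random double-stranded 16-mer DNA library in Tris/NaCl/DTT/glycerol buffer at room temperature for 30 min, then crosslinked with 0.1% formaldehyde after washing, ligated by proximity, amplified and sequenced. For binding signal, each hexamer's read frequency for a factor is divided by its frequency for the tag-only sample.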

[2] = biological target: ETV5 (Homo sapiens, UniProt P41161 1-510); conditions: protein: recombinant; tags: N-terminal GST; dsDNA, one strand shown
In short: as §1

[3] = biological target: HSF1 (Homo sapiens, UniProt Q00613 1-529); conditions: protein: recombinant; tags: N-terminal GST; chain copies: 3; dsDNA, one strand shown
In short: as §1

[4] = biological target: T2, SPIC (Homo sapiens, UniProt Q8N5J4 1-248); conditions: protein: recombinant; tags: N-terminal GST; dsDNA, one strand shown
T2 sequence: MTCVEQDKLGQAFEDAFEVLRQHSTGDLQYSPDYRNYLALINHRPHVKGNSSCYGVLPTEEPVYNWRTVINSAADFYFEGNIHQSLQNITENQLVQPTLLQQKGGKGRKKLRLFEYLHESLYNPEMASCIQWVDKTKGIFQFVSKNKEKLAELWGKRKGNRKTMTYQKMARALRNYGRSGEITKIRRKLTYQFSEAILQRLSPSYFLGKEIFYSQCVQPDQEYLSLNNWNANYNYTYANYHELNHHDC
In short: as §1

[5] = biological target: ELF4 (Homo sapiens, UniProt Q99607 1-663); conditions: protein: recombinant; tags: N-terminal GST; dsDNA, one strand shown
In short: as §1

[6] = biological target: T3, ELK4 (Homo sapiens, UniProt P28324-2 1-405); conditions: protein: recombinant; tags: N-terminal GST; dsDNA, one strand shown
T3 sequence: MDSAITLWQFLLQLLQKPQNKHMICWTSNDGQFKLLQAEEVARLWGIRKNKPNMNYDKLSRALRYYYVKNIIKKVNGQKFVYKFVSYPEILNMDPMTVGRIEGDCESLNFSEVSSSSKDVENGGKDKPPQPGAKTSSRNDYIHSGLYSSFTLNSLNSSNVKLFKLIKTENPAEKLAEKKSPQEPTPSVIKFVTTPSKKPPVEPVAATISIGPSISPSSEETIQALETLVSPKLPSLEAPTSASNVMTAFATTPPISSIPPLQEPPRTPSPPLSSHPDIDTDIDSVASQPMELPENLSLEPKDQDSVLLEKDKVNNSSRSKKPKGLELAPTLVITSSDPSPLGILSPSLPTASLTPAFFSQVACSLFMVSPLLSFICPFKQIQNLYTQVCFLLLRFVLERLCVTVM
In short: as §1

[7] = biological target: T4, ETV2 (Homo sapiens, UniProt O00321 1-342); conditions: protein: recombinant; tags: N-terminal GST; dsDNA, one strand shown
T4 sequence: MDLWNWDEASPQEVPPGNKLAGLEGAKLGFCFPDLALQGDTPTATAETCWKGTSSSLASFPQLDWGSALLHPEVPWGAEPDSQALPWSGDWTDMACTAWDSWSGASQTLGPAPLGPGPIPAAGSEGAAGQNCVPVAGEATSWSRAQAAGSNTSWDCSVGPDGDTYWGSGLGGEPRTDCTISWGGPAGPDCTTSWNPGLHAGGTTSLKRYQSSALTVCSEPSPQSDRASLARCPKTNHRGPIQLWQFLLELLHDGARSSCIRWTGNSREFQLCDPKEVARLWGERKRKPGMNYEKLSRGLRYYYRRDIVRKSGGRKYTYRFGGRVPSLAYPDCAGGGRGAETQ
In short: as §1

[8] = biological target: T5, ELF3 (Homo sapiens, UniProt P78545 1-371); conditions: protein: recombinant; tags: N-terminal GST; dsDNA, one strand shown
T5 sequence: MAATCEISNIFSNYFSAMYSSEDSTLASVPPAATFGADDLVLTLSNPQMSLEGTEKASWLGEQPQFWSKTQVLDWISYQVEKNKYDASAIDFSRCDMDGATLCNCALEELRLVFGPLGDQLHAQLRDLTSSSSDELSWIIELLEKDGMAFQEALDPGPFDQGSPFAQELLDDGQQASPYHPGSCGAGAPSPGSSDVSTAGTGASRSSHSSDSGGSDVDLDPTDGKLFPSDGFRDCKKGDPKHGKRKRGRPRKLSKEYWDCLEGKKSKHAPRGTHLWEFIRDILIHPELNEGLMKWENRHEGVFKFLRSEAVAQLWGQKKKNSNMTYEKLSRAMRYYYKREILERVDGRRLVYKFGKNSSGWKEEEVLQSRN
In short: as §1

[9] = biological target: CRX (Homo sapiens, UniProt O43186 1-299); conditions: protein: recombinant; tags: N-terminal GST; dsDNA, one strand shown
In short: as §1

[10] = biological target: ETV1 (Homo sapiens, UniProt P50549 1-477); conditions: protein: recombinant; tags: N-terminal GST; dsDNA, one strand shown
In short: as §1

[11] = biological target: T6, ERF (Homo sapiens, UniProt P50548 1-548); conditions: protein: recombinant; tags: N-terminal GST; dsDNA, one strand shown
T6 sequence: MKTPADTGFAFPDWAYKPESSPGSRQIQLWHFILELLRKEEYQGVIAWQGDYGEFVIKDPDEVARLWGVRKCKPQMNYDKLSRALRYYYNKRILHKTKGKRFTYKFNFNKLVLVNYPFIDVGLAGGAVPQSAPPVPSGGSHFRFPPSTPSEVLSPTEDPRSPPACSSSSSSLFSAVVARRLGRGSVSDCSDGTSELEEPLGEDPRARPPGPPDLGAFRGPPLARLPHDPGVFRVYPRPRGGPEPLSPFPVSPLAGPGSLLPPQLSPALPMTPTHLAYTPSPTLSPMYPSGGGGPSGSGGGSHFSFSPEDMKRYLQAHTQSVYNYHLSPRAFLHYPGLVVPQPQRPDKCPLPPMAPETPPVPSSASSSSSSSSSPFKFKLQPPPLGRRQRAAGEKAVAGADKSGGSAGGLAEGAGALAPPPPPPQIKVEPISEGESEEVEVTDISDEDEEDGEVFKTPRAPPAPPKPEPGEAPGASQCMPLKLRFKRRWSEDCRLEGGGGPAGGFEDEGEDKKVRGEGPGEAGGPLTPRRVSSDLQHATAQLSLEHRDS
In short: as §1

[12] = biological target: T7, ETV3L (Homo sapiens, UniProt Q6ZN32 1-361); conditions: protein: recombinant; tags: N-terminal GST; dsDNA, one strand shown
T7 sequence: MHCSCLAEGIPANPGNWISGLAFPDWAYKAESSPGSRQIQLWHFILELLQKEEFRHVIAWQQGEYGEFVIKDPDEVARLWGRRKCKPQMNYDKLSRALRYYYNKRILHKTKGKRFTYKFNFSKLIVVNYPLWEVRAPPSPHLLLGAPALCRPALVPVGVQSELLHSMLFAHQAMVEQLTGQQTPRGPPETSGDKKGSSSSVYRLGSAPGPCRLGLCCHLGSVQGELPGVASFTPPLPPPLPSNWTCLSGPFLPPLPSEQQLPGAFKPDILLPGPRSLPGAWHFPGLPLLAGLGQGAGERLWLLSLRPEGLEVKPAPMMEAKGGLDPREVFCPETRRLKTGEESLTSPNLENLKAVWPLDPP
In short: as §1

[13] = biological target: T8, ETS2 (Homo sapiens, UniProt P15036 1-469); conditions: protein: recombinant; tags: N-terminal GST; dsDNA, one strand shown
T8 sequence: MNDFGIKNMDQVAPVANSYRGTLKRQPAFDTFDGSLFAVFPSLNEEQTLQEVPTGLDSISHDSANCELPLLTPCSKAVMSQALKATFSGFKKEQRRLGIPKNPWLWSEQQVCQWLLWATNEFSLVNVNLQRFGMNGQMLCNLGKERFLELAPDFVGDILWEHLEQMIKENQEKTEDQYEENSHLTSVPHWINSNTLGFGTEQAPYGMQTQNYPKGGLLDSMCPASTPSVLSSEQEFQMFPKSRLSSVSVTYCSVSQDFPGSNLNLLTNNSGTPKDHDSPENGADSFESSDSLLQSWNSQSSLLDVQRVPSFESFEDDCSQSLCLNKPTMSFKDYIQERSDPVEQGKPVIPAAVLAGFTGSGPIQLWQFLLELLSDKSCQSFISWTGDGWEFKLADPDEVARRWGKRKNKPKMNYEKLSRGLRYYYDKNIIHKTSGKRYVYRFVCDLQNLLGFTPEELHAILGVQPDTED
In short: as §1

[14] = biological target: T9, SPDEF (Homo sapiens, UniProt O95238 1-335); conditions: protein: recombinant; tags: N-terminal GST; dsDNA, one strand shown
T9 sequence: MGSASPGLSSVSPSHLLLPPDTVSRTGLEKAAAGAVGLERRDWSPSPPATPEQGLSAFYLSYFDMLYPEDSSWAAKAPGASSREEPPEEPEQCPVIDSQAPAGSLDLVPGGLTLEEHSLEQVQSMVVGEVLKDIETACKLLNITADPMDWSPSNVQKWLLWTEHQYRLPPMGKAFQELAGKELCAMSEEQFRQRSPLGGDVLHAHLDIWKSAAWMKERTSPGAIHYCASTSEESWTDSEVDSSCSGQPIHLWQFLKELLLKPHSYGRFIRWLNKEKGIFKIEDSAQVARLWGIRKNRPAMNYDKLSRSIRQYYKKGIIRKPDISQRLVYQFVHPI
In short: as §1

[15] = biological target: T10, ETV7 (Homo sapiens, UniProt Q9Y603 1-341); conditions: protein: recombinant; tags: N-terminal GST; dsDNA, one strand shown
T10 sequence: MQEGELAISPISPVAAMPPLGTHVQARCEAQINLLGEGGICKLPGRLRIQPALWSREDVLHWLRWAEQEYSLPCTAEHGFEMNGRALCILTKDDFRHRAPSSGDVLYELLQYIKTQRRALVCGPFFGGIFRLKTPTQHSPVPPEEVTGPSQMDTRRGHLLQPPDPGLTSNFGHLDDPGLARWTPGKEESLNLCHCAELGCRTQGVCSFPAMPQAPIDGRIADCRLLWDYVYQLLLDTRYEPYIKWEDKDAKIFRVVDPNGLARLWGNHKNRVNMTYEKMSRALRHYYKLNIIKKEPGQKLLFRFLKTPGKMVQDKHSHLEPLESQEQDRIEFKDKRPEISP
In short: as §1

[16] = biological target: T11, ELF5 (Homo sapiens, UniProt Q9UKW6-2 1-255); conditions: protein: recombinant; tags: N-terminal GST; dsDNA, one strand shown
T11 sequence: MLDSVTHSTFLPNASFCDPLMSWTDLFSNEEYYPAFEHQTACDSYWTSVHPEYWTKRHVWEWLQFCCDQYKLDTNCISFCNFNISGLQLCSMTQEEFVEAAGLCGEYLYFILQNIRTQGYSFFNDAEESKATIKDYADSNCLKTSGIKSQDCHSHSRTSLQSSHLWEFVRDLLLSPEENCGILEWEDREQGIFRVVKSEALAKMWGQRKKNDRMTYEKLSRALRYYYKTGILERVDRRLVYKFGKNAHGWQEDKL
In short: as §1

[17] = biological target: T12, ETV3 (Homo sapiens, UniProt P41162-2 1-143); conditions: protein: recombinant; tags: N-terminal GST; dsDNA, one strand shown
T12 sequence: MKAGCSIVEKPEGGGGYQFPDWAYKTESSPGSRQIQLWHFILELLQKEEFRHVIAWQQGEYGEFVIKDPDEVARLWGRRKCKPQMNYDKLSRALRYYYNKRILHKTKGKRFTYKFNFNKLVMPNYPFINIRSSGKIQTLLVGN
In short: as §1

[18] = biological target: ETV6 (Homo sapiens, UniProt P41212 1-452); conditions: protein: recombinant; tags: N-terminal GST; dsDNA, one strand shown
In short: as §1

Chain of ETV1 (P50549 whole entry): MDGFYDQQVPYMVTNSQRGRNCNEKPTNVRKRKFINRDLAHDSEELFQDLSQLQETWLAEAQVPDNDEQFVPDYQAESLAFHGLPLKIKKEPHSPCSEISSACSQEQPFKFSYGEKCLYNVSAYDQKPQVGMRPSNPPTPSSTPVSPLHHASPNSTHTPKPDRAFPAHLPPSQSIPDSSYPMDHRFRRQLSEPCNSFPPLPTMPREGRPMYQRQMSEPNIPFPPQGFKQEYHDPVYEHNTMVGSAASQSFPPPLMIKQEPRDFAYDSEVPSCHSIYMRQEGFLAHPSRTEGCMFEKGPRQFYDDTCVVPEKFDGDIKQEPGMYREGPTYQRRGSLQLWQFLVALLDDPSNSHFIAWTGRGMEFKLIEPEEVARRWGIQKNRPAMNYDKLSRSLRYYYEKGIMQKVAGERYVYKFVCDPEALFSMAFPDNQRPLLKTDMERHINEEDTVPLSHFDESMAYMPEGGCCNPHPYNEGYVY
Chain of ELF4 (Q99607 whole entry): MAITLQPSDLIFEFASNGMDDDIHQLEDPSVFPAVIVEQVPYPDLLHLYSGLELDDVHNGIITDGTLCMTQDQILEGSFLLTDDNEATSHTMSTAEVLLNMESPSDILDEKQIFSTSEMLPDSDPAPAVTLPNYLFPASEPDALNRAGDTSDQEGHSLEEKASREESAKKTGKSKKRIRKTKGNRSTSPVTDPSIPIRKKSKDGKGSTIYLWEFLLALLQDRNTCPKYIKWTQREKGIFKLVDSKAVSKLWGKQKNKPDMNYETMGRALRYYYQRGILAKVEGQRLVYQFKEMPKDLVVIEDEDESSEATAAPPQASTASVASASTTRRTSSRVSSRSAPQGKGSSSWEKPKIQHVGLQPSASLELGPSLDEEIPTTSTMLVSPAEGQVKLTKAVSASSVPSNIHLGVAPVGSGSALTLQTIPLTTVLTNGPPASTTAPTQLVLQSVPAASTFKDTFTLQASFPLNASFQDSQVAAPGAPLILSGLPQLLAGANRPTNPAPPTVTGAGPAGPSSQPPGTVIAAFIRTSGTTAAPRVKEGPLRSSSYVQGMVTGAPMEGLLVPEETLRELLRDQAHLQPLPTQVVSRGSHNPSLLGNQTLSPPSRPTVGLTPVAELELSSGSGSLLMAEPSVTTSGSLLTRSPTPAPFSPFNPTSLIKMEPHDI
Chain of CRX (O43186 whole entry): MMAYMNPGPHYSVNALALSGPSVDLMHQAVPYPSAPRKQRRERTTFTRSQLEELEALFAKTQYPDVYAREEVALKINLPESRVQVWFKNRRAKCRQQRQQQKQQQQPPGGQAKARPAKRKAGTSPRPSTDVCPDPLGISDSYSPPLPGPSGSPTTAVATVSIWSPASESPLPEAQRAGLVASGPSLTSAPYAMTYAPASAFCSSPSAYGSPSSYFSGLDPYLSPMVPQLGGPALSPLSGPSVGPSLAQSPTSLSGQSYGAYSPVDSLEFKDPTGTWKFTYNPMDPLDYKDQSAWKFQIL
Chain of ETV5 (P41161 whole entry): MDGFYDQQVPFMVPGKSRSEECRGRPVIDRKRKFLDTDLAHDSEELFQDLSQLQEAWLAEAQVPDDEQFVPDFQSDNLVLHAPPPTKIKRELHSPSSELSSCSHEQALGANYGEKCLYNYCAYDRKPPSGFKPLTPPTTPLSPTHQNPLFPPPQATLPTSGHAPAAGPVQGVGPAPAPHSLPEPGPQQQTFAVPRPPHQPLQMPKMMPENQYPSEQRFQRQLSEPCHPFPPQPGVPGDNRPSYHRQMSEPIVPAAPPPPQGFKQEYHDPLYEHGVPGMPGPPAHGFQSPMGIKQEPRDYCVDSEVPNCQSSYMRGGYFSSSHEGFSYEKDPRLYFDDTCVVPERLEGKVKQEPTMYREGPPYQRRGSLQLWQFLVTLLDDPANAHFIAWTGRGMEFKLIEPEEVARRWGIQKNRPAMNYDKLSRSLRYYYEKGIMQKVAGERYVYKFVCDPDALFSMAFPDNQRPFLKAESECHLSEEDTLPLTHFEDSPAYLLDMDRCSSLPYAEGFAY
Chain of ETV6 (P41212 whole entry): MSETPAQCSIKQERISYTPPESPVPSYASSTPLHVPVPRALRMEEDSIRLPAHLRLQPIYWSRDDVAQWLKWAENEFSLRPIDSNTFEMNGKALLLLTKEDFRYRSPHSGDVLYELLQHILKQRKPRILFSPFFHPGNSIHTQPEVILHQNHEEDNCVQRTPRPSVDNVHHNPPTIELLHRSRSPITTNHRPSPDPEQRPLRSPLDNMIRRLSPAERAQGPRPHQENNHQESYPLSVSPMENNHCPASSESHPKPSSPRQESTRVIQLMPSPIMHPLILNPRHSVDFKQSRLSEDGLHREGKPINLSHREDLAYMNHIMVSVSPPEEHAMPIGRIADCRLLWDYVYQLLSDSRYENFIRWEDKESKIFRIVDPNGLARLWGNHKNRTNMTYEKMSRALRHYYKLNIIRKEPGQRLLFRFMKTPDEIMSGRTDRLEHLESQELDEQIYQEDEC
Chain of HSF1 (Q00613 whole entry): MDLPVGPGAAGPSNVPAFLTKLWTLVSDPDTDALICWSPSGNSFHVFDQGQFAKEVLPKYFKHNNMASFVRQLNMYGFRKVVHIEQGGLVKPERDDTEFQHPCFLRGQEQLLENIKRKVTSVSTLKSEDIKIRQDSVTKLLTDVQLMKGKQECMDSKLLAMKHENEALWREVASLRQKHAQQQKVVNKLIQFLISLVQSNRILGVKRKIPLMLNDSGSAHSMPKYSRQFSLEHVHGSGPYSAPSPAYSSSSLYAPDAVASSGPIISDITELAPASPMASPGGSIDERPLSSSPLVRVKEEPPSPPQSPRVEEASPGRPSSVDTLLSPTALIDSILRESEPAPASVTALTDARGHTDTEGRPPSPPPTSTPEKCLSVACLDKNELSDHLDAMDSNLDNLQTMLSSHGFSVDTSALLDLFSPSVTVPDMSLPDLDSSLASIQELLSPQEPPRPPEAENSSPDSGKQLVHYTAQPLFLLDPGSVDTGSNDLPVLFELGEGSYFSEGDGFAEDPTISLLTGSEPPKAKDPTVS

Sequence: TAATAG
- binding signal [1]: 1.18 fold enrichment (6-mer frequency, TF over GST control)
- binding signal [2]: 1.21 fold enrichment (6-mer frequency, TF over GST control)
- binding signal [3]: 1.54 fold enrichment (6-mer frequency, TF over GST control)
- binding signal [4]: 1.39 fold enrichment (6-mer frequency, TF over GST control)
- binding signal [5]: 1.15 fold enrichment (6-mer frequency, TF over GST control)
- binding signal [6]: 1.19 fold enrichment (6-mer frequency, TF over GST control)
- binding signal [7]: 1.02 fold enrichment (6-mer frequency, TF over GST control)
- binding signal [8]: 1.06 fold enrichment (6-mer frequency, TF over GST control)
- binding signal [9]: 1.94 fold enrichment (6-mer frequency, TF over GST control)
- binding signal [10]: 1.22 fold enrichment (6-mer frequency, TF over GST control)
- binding signal [11]: 1.24 fold enrichment (6-mer frequency, TF over GST control)
- binding signal [12]: 1.12 fold enrichment (6-mer frequency, TF over GST control)
- binding signal [13]: 1.2 fold enrichment (6-mer frequency, TF over GST control)
- binding signal [14]: 1.19 fold enrichment (6-mer frequency, TF over GST control)
- binding signal [15]: 1.2 fold enrichment (6-mer frequency, TF over GST control)
- binding signal [16]: 1.15 fold enrichment (6-mer frequency, TF over GST control)
- binding signal [17]: 1.15 fold enrichment (6-mer frequency, TF over GST control)
- binding signal [18]: 1.14 fold enrichment (6-mer frequency, TF over GST control)
